p53 reactivation: qHTS assay for re-activators of p53 using a Luc reporter; H1299 p53-A138V BP100-luciferase reporter, luminescence, 24 h; Potency, µM (titrated, usually from 92.2 µM), most hits filed as activators; 320,000 compounds, 0.063% hits; note: nearly all actives have a fitted effect of over 45% in size
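H1299 (p53-null), stable ts p53-A138V + BP100-Luc; 1000 cells/well, Opti-MEM/10% FBS; cpd 4 pt, 1:5; 24 h, 37 deg C, 5% CO2; detection reagent 10 min RT; luminescence.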
PTHR1 agonist: qHTS for PTHR1 Agonists: Primary Screen. HEK293 GP2 PTHR1 cells, GloSensor cAMP luminescence, 1 h. Potency, µM (doses to about 115 µM), hits mostly activators. 410,000 compounds, 0.075% hits. AID 743266, 2014; note: nearly all actives have a fitted effect of over 55% in size
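HEK-293-derived GP2 cells expressing PTHR1 and a GloSensor cAMP reporter, 3,000/well, plated overnight, given luciferin plus IBMX (each 0.5 mM as added) for 1 h at 37 °C, then compound for 1 h at 37 °C. Luminescence was read after 15 min at room temperature.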
RGS4 inh: Inhibitors of Regulator of G Protein Signaling (RGS) 4: qHTS; Regulator of G-protein signaling 4 (Homo sapiens), P49798; Transcreener GDP fluorescence polarization, RGS4-accelerated GTP hydrolysis; Potency, µM (doses to about 114 µM), usual class: inhibitors; 390,000 compounds, 0.039% hits; note: nearly all actives have a fitted effect of over 75% in size
Target sequence (P49798 whole entry, looked up): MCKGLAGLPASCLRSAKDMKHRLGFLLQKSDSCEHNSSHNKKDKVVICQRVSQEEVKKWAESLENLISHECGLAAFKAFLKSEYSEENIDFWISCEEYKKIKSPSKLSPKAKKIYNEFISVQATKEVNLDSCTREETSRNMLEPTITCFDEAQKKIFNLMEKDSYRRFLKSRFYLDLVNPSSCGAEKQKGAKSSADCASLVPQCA
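MLSMR compounds (23 nl, pin-transferred) preincubated 10 min at room temperature with a 500nM (2x) first reagent, then RGS4 at 900nM (2x) plus Transcreener GDP mix added; fluorescence polarization (620/688 nm) read before and after 90 min at 30 °C.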
LDHA inh: qHTS assay for inhibitors of human lactate dehydrogenase; L-lactate dehydrogenase A chain (Homo sapiens), P00338; activity change, % (values are at about 110 or 230 µM); 480,000 compounds, 0.15% hits; purified LDHA, NADH/diaphorase-resazurin fluorescence; hits give low values; in the data active = activity change below about -30%; inconclusive = mostly about -25% to -30%
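Enzyme activity of human lactate dehydrogenase 5 (2 nM; 0.06 mM NADH, 0.2 mM pyruvate, 5 min, RT) is measured via a resazurin/diaphorase fluorescence readout of residual NADH.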
BRCA1 expr up: qHTS Assay to Identify Small Molecule Activators of BRCA1 Expression. MCF7-BRCA1-FFLuc reporter, luminescence, 48 h; response scale: scaled: vehicle 0%, 10 µM genistein 100%. Potency, µM (doses to about 46.1 µM), usual class: activators. 380,000 compounds, 1.1% hits. AID 624202, 2012; note: nearly all actives have a fitted effect of over 80% in size
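MCF7-BRCA1-FFLuc, 2000 cells/well; 2 h attach, 37 °C/5% CO2; compound 48 h; luciferase substrate 15 min; luminescence end-point. Norm. to genistein 10 microM max activation and DMSO; concentration-response curves fitted.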
Hits are given with their value; [ ] = another dose, or the depositor's remark. Rows were chosen to be rich in hits. Some 1.1% of all compounds tested hit in one or more screens of this group. Unless noted, calls come from the whole dose curve; as a rule, active = well fitted curve in the direction sought with a large enough effect; inconclusive = small, poorly fitted or top-dose-only effect, or another doubt; inactive = no such curve, though single readings can be large; an effect the other way counts as inactive or inconclusive.

Screening CCc1ccc(NC(=O)CS(=O)CC(=O)Nc2ccc(-n3cnnn3)c(C)c2)cc1 (configuration not stated) returned p53 reactivation inactive, PTHR1 agonist inactive, RGS4 inh inactive, LDHA inh -32 and BRCA1 expr up inactive.
`COc1ccc(NC(=O)Cc2cc(Cl)c3c(c2)OCCCO3)cc1S(=O)(=O)N(C)C` gave LDHA inh inactive.
CC(c1ccccc1Cl)n1cnc2c1c(=O)n(C)c(=O)n2C (configuration not stated) was read as LDHA inh inactive.
For CCOC(=O)C1(Cc2cccc(OC)c2)CCCN(C(=O)CCN2CCCO2)C1 (configuration not stated) the results were p53 reactivation inconclusive, PTHR1 agonist inactive, RGS4 inh inactive, LDHA inh inactive and BRCA1 expr up 4µM.
COc1ccc(NC(=O)Nc2ccccc2OC)cc1 was read as p53 reactivation inconclusive, PTHR1 agonist inactive, RGS4 inh inactive, LDHA inh inactive and BRCA1 expr up 14µM.
Screening Cc1ccc(-c2nc(S(=O)(=O)c3ccc(F)cc3)c(N(C)C)o2)cc1 returned LDHA inh inactive.
For CCN(CC)C(=O)CN(C1CCCCC1)S(=O)(=O)c1ccc(Br)cc1 the results were LDHA inh -37.
For CCC(C)C(NC(=O)C(C)NC(=O)CNC(=O)CNC(=O)OCc1ccccc1)C(N)=O (configuration not stated) the results were LDHA inh inactive.
Screening COC(=O)c1c(-c2cc(OC)cc(OC)c2)sc2ccc(OC)cc12 returned p53 reactivation inactive, PTHR1 agonist inactive, RGS4 inh inactive, LDHA inh inactive and BRCA1 expr up inactive.
Screening O=C(NCC1CCCO1)c1ccc(COc2ccccc2)cc1 (configuration not stated) returned p53 reactivation inactive, PTHR1 agonist inactive, RGS4 inh inactive, LDHA inh inactive and BRCA1 expr up 11µM.
COC(=O)c1c(C)[nH]c(-c2cc(OC)c(OC)c(OC)c2)c1C1C(=O)Nc2ccc(F)cc21 (configuration not stated) was read as LDHA inh inactive.
For O=C(Nc1ccc(N2CCCCCC2)cc1)c1ccc[nH]1 the results were p53 reactivation inconclusive, PTHR1 agonist inactive, RGS4 inh inactive, LDHA inh inactive and BRCA1 expr up 1.4µM.
O=C(CC1CCCC1)Nc1ccc2c(c1)CCC2 was read as p53 reactivation inactive, PTHR1 agonist inactive, RGS4 inh inactive, LDHA inh inactive and BRCA1 expr up 10µM.
`C[n+]1cccc(Br)c1` gave LDHA inh inactive and BRCA1 expr up inactive.
CC(=O)Nc1ccc(C(=O)/C=C/c2ccco2)cc1 was read as p53 reactivation inconclusive, PTHR1 agonist inactive, RGS4 inh inconclusive, LDHA inh inactive and BRCA1 expr up inactive.
`Oc1cccc(C2c3[nH]c4ccccc4c3CCN2Cc2ccc3c(c2)CCO3)c1` (configuration not stated) gave p53 reactivation inactive, PTHR1 agonist inactive, RGS4 inh inactive, LDHA inh inactive and BRCA1 expr up inactive.
`O=C(Nc1nnc(CC2=CCCCC2)s1)c1cccs1` gave p53 reactivation inactive, PTHR1 agonist inactive, RGS4 inh inactive, LDHA inh inactive and BRCA1 expr up 6.3µM.
COc1cccc(C2Nc3ccccc3C(=O)N2O)c1O (configuration not stated) was read as p53 reactivation inactive, PTHR1 agonist inactive, RGS4 inh inactive, LDHA inh inactive and BRCA1 expr up inactive.
CC(=O)Oc1cccc2cc(-c3nc(-c4ccc(F)cc4)no3)c(=O)oc12 was read as LDHA inh inactive.
Screening COC(=O)c1c(-c2ccc(S(C)(=O)=O)cc2)sc2cc(OC)ccc12 returned p53 reactivation inconclusive, PTHR1 agonist inactive, RGS4 inh inconclusive, LDHA inh inactive and BRCA1 expr up 6.3µM.
Screening COCCc1nc2ccc(C(=O)N3CCCCC3COC)cc2o1 (configuration not stated) returned p53 reactivation inactive, PTHR1 agonist inactive, RGS4 inh inactive, LDHA inh inactive and BRCA1 expr up inactive.
N=C(N)c1cc(I)cc([N+](=O)[O-])c1 was read as LDHA inh inactive.
Screening NC(=Nc1ccccc1)NC(=O)c1nc(Cl)c(N)nc1N returned PTHR1 agonist inactive, RGS4 inh inactive, LDHA inh inactive and BRCA1 expr up 5.6µM.
`CC(C)c1ccc(NC(=O)c2nc3ccccc3nc2N2CCOCC2)cc1` gave LDHA inh inactive.
Screening CC1CC1C(=O)Nc1ccc(-c2ccccc2)cc1 (configuration not stated) returned p53 reactivation inactive, PTHR1 agonist inactive, RGS4 inh inactive, LDHA inh inactive and BRCA1 expr up 2.51µM.
Screening Cc1cc(C)c2nc(Nc3nc(C(C)C)cc(=O)[nH]3)nc(C)c2c1 returned LDHA inh -31.8.
Screening Cc1nccn1CC(=O)N/N=C/c1cc(Br)cs1 returned p53 reactivation inactive, PTHR1 agonist inactive, RGS4 inh inactive, LDHA inh inactive and BRCA1 expr up inactive.
Screening O=C(CSc1nccn2nc(-c3cccc4ccccc34)cc12)NCc1ccco1 returned LDHA inh inactive.
For Cc1ccc(NC(=O)c2nnn(-c3ccc4c(c3)OCCO4)c2N)cc1 the results were p53 reactivation inconclusive, PTHR1 agonist inactive, RGS4 inh inactive, LDHA inh inactive and BRCA1 expr up 5.6µM.
Screening CSC1=C(C#N)C(c2ccccc2C)C(C#N)=C(N)N1 (configuration not stated) returned p53 reactivation inactive, PTHR1 agonist inactive, RGS4 inh inactive, LDHA inh -36 and BRCA1 expr up inactive.
`C=C[C@@]1(C)CC(=O)[C@@]2(O)[C@@]3(C)[C@@H](O)CCC(C)(C)[C@@H]3[C@H](OC(=O)CCN(C)C)[C@H](OC(C)=O)[C@@]2(C)O1` gave RGS4 inh 8.4µM.
Cc1cccnc1NC(=O)Cc1nc(-c2ccccc2)oc1C was read as LDHA inh inactive.
For c1ccc(SCc2nc3ccccc3[nH]2)cc1 the results were p53 reactivation inactive, PTHR1 agonist inactive, RGS4 inh inactive, LDHA inh inactive and BRCA1 expr up inconclusive.
For CN1CCN(CN2C(=O)C(O)(CC(=O)c3ccc(Br)s3)c3ccccc32)CC1 (configuration not stated) the results were LDHA inh inactive.
Cc1ccc(Nc2nc(CSc3nnnn3C3CC3)cs2)cc1 was read as LDHA inh inactive.
`COc1ccc(Cn2c(SCc3ccc(C(=O)NCc4ccccc4F)cc3)nc3cccnc32)cc1` gave PTHR1 agonist inactive, RGS4 inh inactive and LDHA inh inactive.
Screening CCc1cc2c(=O)n(CC(C)C)cnc2s1 returned p53 reactivation inconclusive, PTHR1 agonist inactive, RGS4 inh inactive, LDHA inh inactive and BRCA1 expr up 11µM.

Screening data as filed in PubChem BioAssay.
